Laboratory results taken from PubChem BioAssay (NCI).
The panel holds about 79,000 compounds, 15% with a hit somewhere; the sample as a whole holds those more often. Active and inactive are the calls of the source. No stated cut-off is given here; in the data, active means growth inhibition above about 70%; inactive means the rest.

What was measured:
[1] = NCI Yeast Anticancer Drug Screen. Data for the rad52 strain (AID 147);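 further: 0% = growth of vehicle-treated control cultures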; conditions: S. cerevisiae rad52 mutant growth inhibition, stronger effect = higher value
Outline: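 DNA repair-defective yeast; compound exposure; growth scored against vehicle controls.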

[2] = NCI Yeast Anticancer Drug Screen. Data for the wt1 strain (AID 149);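 further: 0% = growth of vehicle-treated wt1 cultures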; conditions: S. cerevisiae wt1 strain (SPY 50644) growth inhibition, stronger effect = higher value
Outline: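 The wt1 strain was treated with compounds, and growth was compared with vehicle-treated cultures to give inhibition.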

[3] = NCI Yeast Anticancer Drug Screen. Data for the mgt1 strain (AID 153); conditions: S. cerevisiae mgt1 mutant growth inhibition, stronger effect = higher value
Outline: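 Growth inhibition relative to vehicle controls was scored for the mgt1 yeast strain after compound exposure.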

[4] = NCI Yeast Anticancer Drug Screen. Data for the rad50 strain (AID 155);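 further: 0% = growth of vehicle-only cultures of the same strain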; conditions: S. cerevisiae rad50 strain growth inhibition, stronger effect = higher value
Outline: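 Cells are treated with compound, grown, and their growth is then scored against vehicle-only cultures of the same repair-deficient yeast strain.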

[5] = NCI Yeast Anticancer Drug Screen. Data for the mec2-1 strain (AID 157); conditions: S. cerevisiae mec2-1 strain, stronger effect = higher value
Outline: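 Growth inhibition is read against vehicle-treated controls after compound exposure of the mec2-1 yeast strain, which is defective in DNA damage repair or cell cycle control.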

[6] = NCI Yeast Anticancer Drug Screen. Data for the rad14 strain (AID 159);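 further: 0% = growth of vehicle-treated control cultures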; conditions: S. cerevisiae rad14 strain growth inhibition, stronger effect = higher value
Outline: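 Readout: yeast growth inhibition, referenced to vehicle-only cultures. Strain bears a defined alteration in DNA damage repair.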

[7] = NCI Yeast Anticancer Drug Screen. Data for the sgs1 mgt1 strain (AID 161);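 further: 0% = growth of cultures given vehicle only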; conditions: S. cerevisiae sgs1 mgt1 strain, stronger effect = higher value
Outline: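 Percent growth inhibition was derived by comparing compound-exposed mutant yeast with vehicle-exposed cultures. The strain carries alterations in DNA damage repair.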

[8] = NCI Yeast Anticancer Drug Screen. Data for the cln2 rad14 strain (AID 165);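 further: 0% = growth equal to vehicle treated cultures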; conditions: S. cerevisiae cln2 rad14 strain, stronger effect = higher value
Outline: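 Growth inhibition, relative to vehicle-treated controls, is the read-out. The test organism is a yeast strain with defined genetic alterations, cln2 rad14.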

[9] = NCI Yeast Anticancer Drug Screen. Data for the bub3 strain (AID 167); conditions: S. cerevisiae bub3 mutant strain, stronger effect = higher value
Outline: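 Part of a panel of yeast mutants defective in DNA damage repair or cell cycle regulation. Each strain is grown with compound, and inhibition is calculated relative to solvent-treated cultures.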

[10] = NCI Yeast Anticancer Drug Screen. Data for the mlh1 strain (AID 171);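 further: 0% = growth of vehicle-treated control cultures of the same strain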; conditions: S. cerevisiae mlh1 strain growth inhibition, stronger effect = higher value
Outline: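 Compounds are applied to a genetically altered yeast strain, and its growth is compared with that of vehicle-treated cultures to give percent inhibition.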

[11] = NCI Yeast Anticancer Drug Screen. Data for the sgs1 strain (AID 173);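 further: 0% = growth of vehicle-only control cultures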; conditions: S. cerevisiae sgs1 mutant, stronger effect = higher value
Outline: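 Compounds applied to genetically altered yeast; growth compared with vehicle-treated cultures to give % inhibition.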

[12] = NCI Yeast Anticancer Drug Screen. Data for the mlh1 rad18 strain (AID 175); conditions: S. cerevisiae mlh1 rad18 strain growth inhibition, stronger effect = higher value
Outline: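 Cells of a genetically altered yeast strain, deficient in DNA damage repair, were treated with compound. Their growth was then compared with that of vehicle-treated cultures to give inhibition.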

[13] = NCI Yeast Anticancer Drug Screen. Data for the rad18 strain (AID 177); conditions: S. cerevisiae rad18 mutant growth inhibition, stronger effect = higher value
Outline: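 Compounds are applied to a repair-deficient yeast strain, and growth is compared with that of vehicle-treated cultures to give percent inhibition.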

[14] = NCI Yeast Anticancer Drug Screen. Data for the rad50EPP+ strain (AID 151);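 further: 0% = growth of vehicle-treated control cultures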; conditions: S. cerevisiae rad50 mutant strain, stronger effect = higher value
Outline: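 rad50EPP+ yeast treated with test compounds. Readout: growth vs vehicle control.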

[15] = NCI Yeast Anticancer Drug Screen. Data for the CLN2oe strain (AID 163);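 further: 0% = growth of vehicle-only control cultures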; conditions: S. cerevisiae CLN2oe strain, stronger effect = higher value
Outline: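 Compound-treated yeast; growth vs vehicle ctrl = % inhibition. Genetically altered strain (cell-cycle control).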

[16] = NCI Yeast Anticancer Drug Screen. Data for the wt2 strain (AID 169);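 further: 0% = growth of vehicle-treated yeast cultures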; conditions: S. cerevisiae wt2 strain growth inhibition, stronger effect = higher value
Outline: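 Compound exposure of yeast; growth compared with vehicle controls; inhibition reported.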

[17] = at 5.0 µM (retest, dose inferred, filed as 0.5)
[18] = at 50.0 µM (retest, dose inferred, filed as 5.0)

Measured: growth inhibition

Cc1cccc(/C=N/NC(=S)N2CCCC2)n1
inactive: [1]; at 1.2 µM -25% | [1]; at 3.7 µM -26% | [1]; at 11.0 µM 27% | [2]; at 1.2 µM -4% | [2]; at 3.7 µM 1% | [2]; at 11.0 µM 12% | [3]; at 1.2 µM -13% | [3]; at 3.7 µM -14% | [3]; at 11.0 µM 18% | [4]; at 1.2 µM -10% | [4]; at 3.7 µM -14% | [4]; [17] 26% | [4]; at 11.0 µM 35% | [5]; at 1.2 µM -24% | [5]; at 3.7 µM -21% | [5]; [17] 36% | [6]; at 1.2 µM 2% | [6]; at 3.7 µM 6% | [7]; [17] 25% | [7]; [18] 47% | [8]; [17] 2% | [9]; at 1.2 µM -13% | [9]; at 3.7 µM -8% | [9]; [17] 40% | [9]; at 11.0 µM 32% | [10]; at 1.2 µM -8% | [10]; at 3.7 µM -8% | [10]; at 11.0 µM 48% | [11]; at 1.2 µM -19% | [11]; at 3.7 µM -21% | [11]; at 11.0 µM 17% | [12]; [17] 14% | [13]; at 1.2 µM -17% | [13]; at 3.7 µM -14% | [13]; at 11.0 µM 12%
active: [1]; at 33.0 µM 94% | [1]; at 100.0 µM 96% | [2]; at 33.0 µM 94% | [2]; at 100.0 µM 96% | [3]; at 33.0 µM 94% | [3]; at 100.0 µM 96% | [4]; at 33.0 µM 95% | [4]; [18] 94% | [4]; at 50.0 µM 86.3% | [4]; at 100.0 µM 95% | [5]; at 11.0 µM 73% | [5]; at 33.0 µM 94% | [5]; [18] 95% | [5]; at 50.0 µM 89.8% | [5]; at 100.0 µM 97% | [6]; at 11.0 µM 74% | [6]; at 33.0 µM 96% | [6]; at 100.0 µM 98% | [7]; at 50.0 µM 88.2% | [8]; [18] 94% | [8]; at 50.0 µM 87% | [9]; at 33.0 µM 95% | [9]; [18] 96% | [9]; at 50.0 µM 88.5% | [9]; at 100.0 µM 96% | [10]; at 33.0 µM 95% | [10]; at 100.0 µM 97% | [11]; at 33.0 µM 95% | [11]; at 100.0 µM 96% | [12]; [18] 95% | [12]; at 50.0 µM 86% | [13]; at 33.0 µM 95% | [13]; at 100.0 µM 96%

CCc1c(Cl)c(C)cc(O)c1Cl
inactive: [1]; at 1.2 µM 4% | [1]; at 3.7 µM -9% | [1]; at 11.0 µM 8% | [1]; at 33.0 µM 22% | [14]; at 1.2 µM -27% | [14]; at 3.7 µM -13% | [14]; at 11.0 µM 8% | [14]; at 33.0 µM 42% | [3]; at 1.2 µM 19% | [3]; at 3.7 µM 5% | [3]; at 11.0 µM 29% | [3]; at 33.0 µM 49% | [4]; at 1.2 µM -27% | [4]; at 3.7 µM -30% | [4]; [17] 38% | [4]; at 11.0 µM -27% | [4]; at 33.0 µM 23% | [5]; at 1.2 µM -10% | [5]; at 3.7 µM 1% | [5]; [17] 46% | [5]; at 11.0 µM 5% | [5]; at 33.0 µM 12% | [6]; at 1.2 µM -8% | [6]; at 3.7 µM -46% | [6]; at 11.0 µM -19% | [6]; at 33.0 µM 4% | [7]; [17] -26% | [7]; [18] 46% | [15]; at 1.2 µM -7% | [15]; at 3.7 µM -18% | [15]; at 11.0 µM -4% | [15]; at 33.0 µM 6% | [8]; [17] 32% | [8]; [18] 44% | [9]; at 1.2 µM -8% | [9]; at 3.7 µM -19% | [9]; [17] 3% | [9]; at 11.0 µM -7% | [9]; at 33.0 µM 20% | [9]; [18] 53% | [16]; at 1.2 µM -35% | [16]; at 3.7 µM -30% | [16]; at 11.0 µM -26% | [16]; at 33.0 µM -9% | [10]; at 1.2 µM 6% | [10]; at 3.7 µM -7% | [10]; at 11.0 µM 12% | [10]; at 33.0 µM 19% | [11]; at 1.2 µM -4% | [11]; at 3.7 µM -4% | [11]; at 11.0 µM 5% | [11]; at 33.0 µM 33% | [12]; [17] 35% | [13]; at 1.2 µM -20% | [13]; at 3.7 µM 6% | [13]; at 11.0 µM -23% | [13]; at 33.0 µM -46% | [13]; at 100.0 µM 50%
active: [1]; at 100.0 µM 96% | [14]; at 100.0 µM 89% | [3]; at 100.0 µM 95% | [4]; [18] 91% | [4]; at 50.0 µM 91.4% | [4]; at 100.0 µM 94% | [5]; [18] 94% | [5]; at 50.0 µM 84.7% | [5]; at 100.0 µM 93% | [6]; at 100.0 µM 90% | [7]; at 50.0 µM 86.2% | [15]; at 100.0 µM 75% | [8]; at 50.0 µM 77.2% | [9]; at 50.0 µM 92.6% | [9]; at 100.0 µM 85% | [16]; at 100.0 µM 92% | [10]; at 100.0 µM 82% | [11]; at 100.0 µM 91% | [12]; [18] 85% | [12]; at 50.0 µM 89.5%
